Inconclusive results are not listed. The source made the active and inactive calls. The call rests on the fitted dose curve; in most records, active means well fitted curve in the direction sought with a large enough effect; inconclusive means small, poorly fitted or top-dose-only effect, or another doubt; inactive means no such curve, though single readings can be large; an effect the other way counts as inactive or inconclusive.
tested on: not listed separately; assay: qHTS for Inhibitors of the Aldehyde Dehydrogenase Family (ALDH1A2, ALDH1A3, ALDH2, ALDH3A1) (AID 2061307); settings: ALDH inhibition qHTS; series mostly up to 50.3 µM; activity change, negative = inhibition: at the top concentration; further: nearly all actives have a fitted effect of over 50% in size; on Potency: test system not described further here; on activity change, negative = inhibition: on the % scale 0 is the no-effect control and ±100 the full control effect
Potency means the concentration at half of the fitted maximal effect.

Row | SMILES | activity change, negative = inhibition | Potency
1 | Cc1nc(C)c(-c2ccc3ncnc(NCc4ncc[nH]4)c3c2)s1 | 5.54% (inactive) | –
2 | COc1ccc(C2=Nn3c(nnc3-c3cc(OC)ccc3OC)SC2)c(OC)c1 | – | 17.9 µM (active)
3 | CC(=O)N(C(C)=O)n1c(C)nc2sc3c(c2c1=O)CCNC3 | 16.7% (inactive) | –
4 | CCC(=O)C1CCCN(C(=O)CC(c2ccc3c(c2)OCO3)c2c(O)cc(OC)cc2OC)C1 (stereo not given) | -13.4% (inactive) | –
5 | Cc1cccc(OC2=NS(=O)(=O)c3ccccc32)c1 | -1.58% (inactive) | –
6 | N[C@@H](CCC(=O)O)C(=O)Nc1ccc(Cl)cc1C(=O)c1ccc[nH]1 | -8.77% (inactive) | –
7 | Cc1cccc2c(C(=O)O)cc(Cl)nc12 | 3.58% (inactive) | –
8 | Fc1cc(Nc2nc(-c3ccncc3)nc3ccccc23)ccc1N1CCCCC1 | 8.6% (inactive) | –
9 | COc1cccc(C2c3c(ncn(CCCN4CCOCC4)c3=N)Oc3ccc4ccccc4c32)c1 (stereo not given) | 413% (inactive) | –
10 | Cc1cc(N2C(=O)c3ccccc3C2=O)n[nH]1 | 13% (inactive) | –
11 | O=C1[C@@H]2[C@H]3CC[C@H](C3)[C@@H]2C(=O)N1CCCCN1CCN(c2ncccn2)CC1 | 13.6% (inactive) | –
12 | CC(=O)SCC(CC(=O)c1ccc(C)cc1)C(=O)O (stereo not given) | -28.5% (inactive) | –
13 | N#Cc1c(-c2csc(-c3no[n+]([O-])c3C#N)c2)no[n+]1[O-] | – | 6.34 µM (active)
14 | CCCCN(CCCNC(=S)NCCCc1cnc[nH]1)c1ccc(Br)cn1 | – | 12.6 µM (active)
15 | O=C(O)c1ccc(S(=O)(=O)N[C@H](Cc2ccccc2)C(=O)O)cc1 | -0.763% (inactive) | –
16 | CCc1nnc(-c2cnn(C)c2N)n1CCCn1ccnc1 | 9.91% (inactive) | –
17 | CCCCNc1ccc(C(=O)OCCN(CC)CC)cc1 | 0.0679% (inactive) | –
18 | O=C1NC(=O)/C(=C/c2cccn2-c2ccc(P(O)O)cc2)N1 | -5.7% (inactive) | –
19 | Cc1cc(NC(=O)c2ccc([S+](=O)([O-])NCc3ccc(Cl)c(Cl)c3)cc2)no1 | 10.9% (inactive) | –
20 | Cc1nnc(-c2cnn(C)c2N)n1CCCn1ccnc1 | 2.52% (inactive) | –

Row | SMILES | activity change, negative = inhibition | Potency
21 | Cn1ncc(-c2nnc(-c3ccccc3)n2CCCn2ccnc2)c1N | -5.96% (inactive) | –
22 | O=C(NC1CCCc2c1cnn2-c1ccc(F)cc1F)c1ccccn1 (stereo not given) | 3.3% (inactive) | –
23 | O=C(O)c1ccc2c(c1)C(=O)N([C@H](Cc1ccc(F)cc1)C(=O)O)C2=O | -2.97% (inactive) | –
24 | CC(C)(C)c1ccc(SC2=NS(=O)(=O)c3ccccc32)cc1 | 28.7% (inactive) | –
25 | Cc1cc2c(s1)c1cnn(Cc3c(Cl)ccc(C)c3F)c(=O)c1n2C | 3.81% (inactive) | –
26 | Cc1ccc(C[C@@H](NS(=O)(=O)c2ccc(C(=O)O)cc2)C(=O)O)cc1 | -10.9% (inactive) | –
27 | COc1ccc(C2Nc3ccccc3C(=O)N2CCO)cc1COc1ccc(NC(C)=O)cc1 (stereo not given) | – | 3.18 µM (active)
28 | O=S1(=O)N=C(Oc2ccccc2)c2ccccc21 | 4.02% (inactive) | –
29 | Cc1ccccc1C[C@H](C(=O)O)N1C(=O)c2ccc(C(=O)O)cc2C1=O | -1.24% (inactive) | –
30 | Cc1nc2ccccn2c1P(=O)(c1ccccc1)c1ccccc1 | 20.2% (inactive) | –
31 | Cc1ccc2nc(-c3ccccn3)c(Nc3ccccc3C)n2c1 | -6.61% (inactive) | –
32 | Cc1noc(C)c1-c1csc(N2CCC(C(N)=O)CC2)n1 | 4.1% (inactive) | –
33 | C[C@@](Cc1ccccc1)(C(=O)O)N1C(=O)c2ccc(C(=O)O)cc2C1=O | 6.68% (inactive) | –
34 | COc1ccc(C2=Nn3c(nnc3-c3cccc(OC)c3OC)SC2)cc1 | -28.6% (inactive) | –
35 | COC(=O)c1ccc2c(c1)S(=O)(=O)N=C2Sc1cc(C)ccc1C | -21% (inactive) | –
36 | CC(C)(C)c1ccc(C[C@H](C(=O)O)N2C(=O)c3ccc(C(=O)O)cc3C2=O)cc1 | 0.338% (inactive) | –
37 | O=C(C1CCN(c2nc(-c3ccc(Br)cc3)cs2)CC1)N1CCNCC1 | -28.4% (inactive) | –
38 | CCc1nn2c(=O)cc(-c3ccncc3)nc2s1 | 1.42% (inactive) | –
39 | Cc1ccc2nc3sc(C(=O)NCc4ccco4)cc3cc2c1 | – | 11.3 µM (active)
40 | O=C1c2ccccc2NC(c2ccc(-c3cccc([N+](=O)[O-])c3)o2)N1O (stereo not given) | – | 2.25 µM (active)

biological target: Aldehyde dehydrogenase, mitochondrial (Homo sapiens) (UniProt P05091); assay: qHTS for Inhibitors of the Aldehyde Dehydrogenase Family (ALDH2) Primary screen (AID 2061308); settings: ALDH2 enzyme inhibition qHTS, 1536-well; series mostly up to 56 µM; activity change, negative = inhibition: at the top concentration; further: nearly all actives have a fitted effect of over 55% in size;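 on activity change, negative = inhibition: plate controls were vehicle for no effect and reference inhibitor for full effect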

Row | SMILES | activity change, negative = inhibition | Potency
41 | Cc1nc(C)c(-c2ccc3ncnc(NCc4ncc[nH]4)c3c2)s1 | -5.86% (inactive) | –
42 | COc1ccc(C2=Nn3c(nnc3-c3cc(OC)ccc3OC)SC2)c(OC)c1 | 9.21% (inactive) | –
43 | CC(=O)N(C(C)=O)n1c(C)nc2sc3c(c2c1=O)CCNC3 | -16.9% (inactive) | –
44 | CCC(=O)C1CCCN(C(=O)CC(c2ccc3c(c2)OCO3)c2c(O)cc(OC)cc2OC)C1 (stereo not given) | -2.26% [at 114 µM] (inactive) | –
45 | Cc1cccc(OC2=NS(=O)(=O)c3ccccc32)c1 | -14.7% (inactive) | –
46 | N[C@@H](CCC(=O)O)C(=O)Nc1ccc(Cl)cc1C(=O)c1ccc[nH]1 | -19.1% (inactive) | –
47 | Cc1cccc2c(C(=O)O)cc(Cl)nc12 | -3.09% (inactive) | –
48 | Fc1cc(Nc2nc(-c3ccncc3)nc3ccccc23)ccc1N1CCCCC1 | 3.37% (inactive) | –
49 | COc1cccc(C2c3c(ncn(CCCN4CCOCC4)c3=N)Oc3ccc4ccccc4c32)c1 (stereo not given) | 40.7% (inactive) | –
50 | Cc1cc(N2C(=O)c3ccccc3C2=O)n[nH]1 | -3.13% (inactive) | –
51 | O=C1[C@@H]2[C@H]3CC[C@H](C3)[C@@H]2C(=O)N1CCCCN1CCN(c2ncccn2)CC1 | -26% (inactive) | –
52 | CC(=O)SCC(CC(=O)c1ccc(C)cc1)C(=O)O (stereo not given) | -25.1% (inactive) | –
53 | N#Cc1c(-c2csc(-c3no[n+]([O-])c3C#N)c2)no[n+]1[O-] | -80% (inactive) | –
54 | CCCCN(CCCNC(=S)NCCCc1cnc[nH]1)c1ccc(Br)cn1 | 6.36% (inactive) | –
55 | O=C(O)c1ccc(S(=O)(=O)N[C@H](Cc2ccccc2)C(=O)O)cc1 | -4.36% (inactive) | –
56 | CCc1nnc(-c2cnn(C)c2N)n1CCCn1ccnc1 | 6.68% (inactive) | –
57 | CCCCNc1ccc(C(=O)OCCN(CC)CC)cc1 | -11.1% (inactive) | –
58 | O=C1NC(=O)/C(=C/c2cccn2-c2ccc(P(O)O)cc2)N1 | -19.4% (inactive) | –
59 | Cc1cc(NC(=O)c2ccc([S+](=O)([O-])NCc3ccc(Cl)c(Cl)c3)cc2)no1 | -8.95% (inactive) | –
60 | Cc1nnc(-c2cnn(C)c2N)n1CCCn1ccnc1 | -12.7% (inactive) | –

Row | SMILES | activity change, negative = inhibition | Potency
61 | Cn1ncc(-c2nnc(-c3ccccc3)n2CCCn2ccnc2)c1N | 8.4% (inactive) | –
62 | O=C(NC1CCCc2c1cnn2-c1ccc(F)cc1F)c1ccccn1 (stereo not given) | -9.25% (inactive) | –
63 | O=C(O)c1ccc2c(c1)C(=O)N([C@H](Cc1ccc(F)cc1)C(=O)O)C2=O | -15.4% (inactive) | –
64 | CC(C)(C)c1ccc(SC2=NS(=O)(=O)c3ccccc32)cc1 | -5.69% (inactive) | –
65 | Cc1cc2c(s1)c1cnn(Cc3c(Cl)ccc(C)c3F)c(=O)c1n2C | -14.1% (inactive) | –
66 | Cc1ccc(C[C@@H](NS(=O)(=O)c2ccc(C(=O)O)cc2)C(=O)O)cc1 | 1.92% (inactive) | –
67 | COc1ccc(C2Nc3ccccc3C(=O)N2CCO)cc1COc1ccc(NC(C)=O)cc1 (stereo not given) | 9.11% (inactive) | –
68 | O=S1(=O)N=C(Oc2ccccc2)c2ccccc21 | -22.2% (inactive) | –
69 | Cc1ccccc1C[C@H](C(=O)O)N1C(=O)c2ccc(C(=O)O)cc2C1=O | -1.12% (inactive) | –
70 | Cc1nc2ccccn2c1P(=O)(c1ccccc1)c1ccccc1 | -1.47% (inactive) | –
71 | Cc1ccc2nc(-c3ccccn3)c(Nc3ccccc3C)n2c1 | -14.5% (inactive) | –
72 | Cc1noc(C)c1-c1csc(N2CCC(C(N)=O)CC2)n1 | -19.7% (inactive) | –
73 | C[C@@](Cc1ccccc1)(C(=O)O)N1C(=O)c2ccc(C(=O)O)cc2C1=O | -1.21% (inactive) | –
74 | COc1ccc(C2=Nn3c(nnc3-c3cccc(OC)c3OC)SC2)cc1 | 1.13% (inactive) | –
75 | COC(=O)c1ccc2c(c1)S(=O)(=O)N=C2Sc1cc(C)ccc1C | 3.04% (inactive) | –
76 | CC(C)(C)c1ccc(C[C@H](C(=O)O)N2C(=O)c3ccc(C(=O)O)cc3C2=O)cc1 | -11.4% (inactive) | –
77 | O=C(C1CCN(c2nc(-c3ccc(Br)cc3)cs2)CC1)N1CCNCC1 | -4.06% (inactive) | –
78 | CCc1nn2c(=O)cc(-c3ccncc3)nc2s1 | 4.14% (inactive) | –
79 | Cc1ccc2nc3sc(C(=O)NCc4ccco4)cc3cc2c1 | -5.02% (inactive) | –
80 | O=C1c2ccccc2NC(c2ccc(-c3cccc([N+](=O)[O-])c3)o2)N1O (stereo not given) | – | 10 µM (active)
